From PubChem BioAssay AID1117361 (Southern Research Institute, 2015)
About 900 (25%) of roughly 3,600 compounds were called active. No rule for the calls is given here. A selection follows. Measured potencies and affinities stand elsewhere.

target: Protein Tat (Human immunodeficiency virus type 1 group M subtype B (isolate HXB2)) (UniProt P04608); test: inhibitors of Tat binding to TAR RNA, dose response, counter-screen for Vif-APOBEC3G degradation inhibitor project, biochemical, fluorescence polarization, FAM-labeled TAR RNA (AID 1117361); details: outcome: dose series up to 100 µM unless noted; series mostly up to 100 µM

| Structure (SMILES) | outcome |
| --- | --- |
| O=S(=O)(c1ccc(F)cc1)N(CCO)CC(O)Cn1c2ccccc2c2ccccc21 (stereo not drawn) | inactive |
| Cc1c(C(=O)N2CCN(c3ccc(F)cc3)CC2)sc2nc(-c3ccccc3)cn12 | inactive |
| CCS(=O)(=O)n1nc(-c2ccc(Cl)cc2)nc1SC | inactive |
| Cn1c(C(=O)NCCN2CCOCC2)cc2c(=O)n(C)c3ccccc3c21 | inactive |
| COc1ccc(CNC(=O)Cn2nc(C(F)(F)F)c3c2CCC3)cc1 | inactive |
| Cc1sc(NC(=O)c2ccccc2)c(C(=O)NCCN(C)C)c1C | inactive |
| NC(=O)C1CCN(C2=C(Cl)C(=O)c3ccccc3C2=O)CC1 | inactive |
| CC1COCC(C)N1C1=C(Cl)C(=O)c2ccccc2C1=O (stereo not drawn) | inactive |
| CCc1cc2c(=O)n(-c3ccc(C)cc3)cnc2s1 | inactive |
| COc1ccc(CCNS(=O)(=O)c2ccc3c(c2)CCN3C(=O)CCC(=O)O)cc1OC | inactive |
| COc1ccc(C2C(C(=O)NCCN(C)C)c3ccccc3C(=O)N2C)cc1OC (stereo not drawn) | inactive |
| CCCCN(CCCC)S(=O)(=O)c1ccc(NC(=O)c2cccs2)cc1 | inactive |
| [O-][n+]1onc2c1CCc1c-2nc(-c2ccccc2)n1OCc1ccccc1 | inactive |
| CCN(CCCNC(=O)C1CCCN(S(=O)(=O)CC)C1)c1cccc(C)c1 (stereo not drawn) | inactive |
| O=C(c1ccc2c(c1)OCCO2)C1CCN(C(=O)c2ccc(F)cc2)CC1 | inactive |
| CCc1ccccc1NC(=S)N(Cc1ccc(OC)cc1)CC1CCC(C(=O)O)CC1 (stereo not drawn) | inactive |
| CCn1cc(C(=O)NCc2ccc3c(c2)OCO3)c2cc(OC)c(OC)cc2c1=O | inactive |
| Cc1ccc(C(=O)C2C(c3cccs3)NC(=O)NC2(O)C(F)(F)F)cc1 (stereo not drawn) | inactive |
| CCOC(=O)C1=C(CN2CCN(c3ccc(F)cc3)CC2)NC(=O)NC1c1cccs1 (stereo not drawn) | inactive |
| Cn1cccc1C(=O)NC(=O)COC(=O)CC12CC3CC(CC(Br)(C3)C1)C2 | inactive |
| CC1=C(C(=O)OCC(Cl)(Cl)Cl)N2C(=O)C(NC(=O)Cc3ccccc3)C2SC1 (stereo not drawn) | inactive |
| O=C(Cc1ccccc1)Nc1scc(-c2ccccc2)c1C(=O)N1CCOCC1 | inactive |
| CC(=O)[C@@]1(O)CC[C@H]2[C@@H]3CCC4=CC(=O)CC[C@]4(C)[C@H]3CC[C@@]21C | inactive |

| Structure (SMILES) | outcome |
| --- | --- |
| Cc1sc(-c2ccncc2)nc1OC(=O)c1ccccc1 | inactive |
| COc1ccc(S(=O)(=O)NC2CC(C)(C)NC(C)(C)C2)c(C)c1C | inactive |
| Cc1sc2nc(C)n(/N=C/c3ccccc3O)c(=O)c2c1C | inactive |
| C=CCNC(=O)c1cc(=O)c2ccccc2o1 | inactive |
| Cc1nn(-c2ccc(Cl)cc2)c2[nH]c(=O)c(CNCc3ccc4c(c3)OCO4)cc12 | inactive |
| O=c1oc(/C=C/c2ccccc2)nc2sc3c(c12)CCC3 | inactive |
| O=[N+]([O-])c1cc(C(F)(F)F)ccc1N1CCN(S(=O)(=O)c2ccc3ccccc3c2)CC1 | inactive |
| COC(=O)C1=C(Nc2ccc(OC)cc2)C=C(C)C(C(=O)OC)C1c1ccc(C)cc1 (stereo not drawn) | inactive |
| CC1(C)CC(NS(=O)(=O)c2ccccc2)CC(C)(C)N1 | inactive |
| CC1(C)C2CCC1(C)C(NC1=NCCC1)C2 (stereo not drawn) | inactive |
| CCCN(CCC)C(=O)c1cc(-c2ccc3c(c2)OCO3)nc2ccccc12 | inactive |
| CC(=NCc1ccc2c(c1)OCO2)C1=C(O)c2ccccc2C1=O | inactive |
| CC(OC(=O)CC1CCCC1)C(=O)Nc1ccc(Cl)cn1 (stereo not drawn) | inactive |
| Nn1c(SCC(=O)NC2CCCc3ccccc32)nnc1-c1cccs1 (stereo not drawn) | inactive |
| COc1ccccc1CNS(=O)(=O)c1cccc(S(=O)(=O)N2CCOCC2)c1 | inactive |
| COC(=O)C1C2CCC(C2)C1C(=O)OCC(=O)c1ccc(C)cc1 (stereo not drawn) | inactive |
| CC(C)CC(=O)N(c1ccc(F)cc1)C1C=CS(=O)(=O)C1 (stereo not drawn) | inactive |
| O=C(CCl)N1N=C(c2ccco2)CC1c1ccco1 (stereo not drawn) | inactive |
| Cc1cc(C)cc(NC(=S)NC(=O)CCN2C(=O)c3ccccc3C2=O)c1 | inactive |
| CCCCOc1cccc(C(=O)NC(=S)Nc2ccc(Cl)c(C(=O)O)c2)c1 | inactive |
| CCc1ccc(-c2cc(C(=O)Nc3ccc(S(=O)(=O)NC(C)=O)cc3)c3ccccc3n2)cc1 | inactive |
| COC(=O)c1ccc(C)c(NS(=O)(=O)c2ccc(NC(C)=O)cc2)c1 | inactive |
| CC(=O)Nc1ccc(S(=O)(=O)Nc2cccc(-c3nc4ccccc4o3)c2)cc1 | inactive |

| Structure (SMILES) | outcome |
| --- | --- |
| COc1ccc(N2CCN(c3nc4ccccc4nc3NS(=O)(=O)c3ccccc3)CC2)cc1 | inactive |
| COc1ccc(NCc2nnc(SCC(=O)N3CCCc4ccccc43)o2)cc1 | inactive |
| O=c1oc(-c2cccnc2)nc2ccccc12 | inactive |
| FC(F)Oc1ccccc1NC(=S)Nc1cccnc1 | inactive |
| CC(C)(C)c1ccc(NC(=S)NCc2cccnc2)cc1 | inactive |
| COc1ccc(N2C(=O)C3CCCN3C2c2ccc(C)cc2)cc1 (stereo not drawn) | inactive |
| CS(=O)(=O)N1CCC(C(=O)NCCc2ccccc2)CC1 | inactive |
| Cn1c(CNC(=O)C2CCCCC2)cc2cc(Cl)ccc21 | inactive |
| CC(CN1CCN(C)CC1)OC(=O)c1ccccc1Cl (stereo not drawn) | inactive |
| COc1ccc(C)cc1NC(=O)c1[nH]c(C)c(C(C)=O)c1C | inactive |
| COc1ccccc1N1CCN(C(=O)C(F)F)CC1 | inactive |
| O=C(NCc1ccc(N2CCCC2=O)cc1)NC1CCCCC1 | inactive |
| Cc1ccc2nc(C3CCN(CC(=O)Nc4ccc5c(c4)OCCO5)CC3)[nH]c2c1 | inactive |
| O=C1NC2(CCCCC2)NN1c1ccccc1 | inactive |
| Cc1cc(C)c2c(c1)[C@@H]1C=CC[C@@H]1[C@H](c1ccc(S(=O)(=O)N3CCOCC3)cc1)N2 | inactive |
| O=C(O)c1ccc2c(c1)C(c1ccccc1)OC2=O (stereo not drawn) | inactive |
| CCC(C)NS(=O)(=O)c1ccc(S(=O)(=O)N(CC(=O)Nc2ccccc2)CC2CCCO2)cc1 (stereo not drawn) | inactive |
| COc1ccccc1S(=O)(=O)Cc1ccc(C(=O)N2CCN(c3ccccn3)CC2)o1 | inactive |
| CCN1CCN(CCCNC(=O)c2ccc3c(c2)NC(=O)c2ccccc2S3)CC1 | inactive |
| CC1(C)CC(=O)C2=C(C1)N(Cc1ccc(F)cc1)C(=O)C2(NC(=O)c1cccnc1)C(F)(F)F (stereo not drawn) | inactive |
| CC(=O)Nn1cc2c(=O)n(C)c(=O)n(C)c2c1 | inactive |
| CCN(CC)CCN1C(=O)c2ccccc2NC1c1ccc(N(C)C)cc1 (stereo not drawn) | inactive |
